gsp agonist = gsp mutant agonism; Potency, µM (series often up to 76.9 µM), for the others: at the highest dose activation (cAMP increase), usual class: activators; gsp mutant cells, cAMP HTRF, 30 min; 0.13% of 340,000 active; active = well fitted activation curve with a large enough effect; inconclusive = small, poorly fitted or top-dose-only effect, or another doubt; inactive = no such curve, though single readings can be large or run the other way; cell line not stated here;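 note: phosphodiesterase inhibitor Ro 20-1724 added with compounds to block cAMP breakdown; potency is the fitted concentration of half-maximal effect; nearly all actives have a fitted effect of over 60% in size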
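Cells in DMEM/10% FBS with G418 were pretreated with compounds in DMSO plus […] (300 uM stock) for 30 min at 37C. cAMP was measured by HTRF (cAMP-d2 plus anti-cAMP antibody-K) after 30 min at room temperature.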
RXFP1 antagonist = antagonists of human relaxin receptor RXFP1; Q9HBX9; HEK293-RXFP1, relaxin-stimulated cAMP HTRF, 30 min; hits give low values; activity change, negative = inhibition, % at 57.5 µM; 0.59% of 350,000 active; AID 1259400;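 active = activity change of -60% or lower, but not beyond a set lower limit; inconclusive = change between -60% and -40%, or beyond the set limit; inactive = change above -40%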; note: % is set by controls: 0 for no effect and ±100 for the full control effect
Target sequence (Q9HBX9 whole entry, looked up): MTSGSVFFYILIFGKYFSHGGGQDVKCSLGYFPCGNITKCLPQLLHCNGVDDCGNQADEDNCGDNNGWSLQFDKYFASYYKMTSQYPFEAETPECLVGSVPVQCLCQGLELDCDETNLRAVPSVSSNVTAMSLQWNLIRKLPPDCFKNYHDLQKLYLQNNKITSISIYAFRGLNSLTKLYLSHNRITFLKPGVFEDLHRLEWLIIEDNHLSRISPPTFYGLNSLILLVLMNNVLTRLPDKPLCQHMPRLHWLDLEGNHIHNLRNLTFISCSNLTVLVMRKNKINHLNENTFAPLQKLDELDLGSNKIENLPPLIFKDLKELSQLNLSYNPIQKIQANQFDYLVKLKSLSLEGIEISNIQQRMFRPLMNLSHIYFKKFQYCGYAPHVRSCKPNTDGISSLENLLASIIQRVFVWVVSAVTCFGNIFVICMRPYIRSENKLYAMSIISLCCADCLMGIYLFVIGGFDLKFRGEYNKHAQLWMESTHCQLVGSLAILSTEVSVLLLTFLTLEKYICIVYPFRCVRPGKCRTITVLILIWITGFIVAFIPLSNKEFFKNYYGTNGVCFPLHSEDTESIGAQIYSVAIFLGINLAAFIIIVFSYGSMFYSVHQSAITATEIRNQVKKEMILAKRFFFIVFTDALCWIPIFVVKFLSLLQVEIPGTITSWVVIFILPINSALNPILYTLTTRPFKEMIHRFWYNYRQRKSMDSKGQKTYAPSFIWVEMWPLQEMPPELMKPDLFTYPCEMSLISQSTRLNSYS
Akt phos inh = inhibitors of Akt phosphorylation; AID 651550; Neuro2A IGF-stimulated pAkt S473 HTRF, 20 min; hits give low values; 0.32% of 360,000 active; activity change, % for hits at 50 µM; in the data active = activity change below about -80%; inconclusive = mostly about -51% to -80%; note: % is set by controls: 0 for no effect and ±100 for the full control effect
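Neuro2A cells in DMEM with 0.5% FBS, overnight at 37 deg C, given compound at single 50 µM final, then IGF (6 nM final) for 20 min at 37 deg C. Lysed; phospho-Akt Ser473 by HTRF after 24 h, 665/615 ratio.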
RXFP1 agonist = RXFP1 (human) receptor agonism | Q9HBX9 | HEK293T-RXFP1 cAMP TR-FRET, 30 min; response scale: percent of porcine relaxin response, buffer zero | Potency, µM (titrated, usually from 57.5 µM), for the others: at the highest dose activation, actives largely listed as activators | 0.3% of 370,000 active | AID 2676; active = well fitted activation curve with a large enough effect; inconclusive = small, poorly fitted or top-dose-only effect; note: potency is the fitted concentration of half-maximal effect; % is set by controls: 0 for no effect and ±100 for the full control effect; nearly all actives have a fitted effect of over 60% in size
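Agonist response is measured as cAMP accumulation in an RXFP1-transfected HEK293T line under PDE4 inhibition. Values are scaled between buffer-only and 29 nM porcine relaxin, and EC50s come from standard Hill equation fits.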
gsp antagonist = antagonists of gsp mutant (McCune-Albright syndrome). gsp-mutant cells, cAMP HTRF, 30 min. Potency, µM (series often up to 76.9 µM), without a hit: at the top dose activity change, negative = inhibition, usual class: inhibitors. 0.4% of 340,000 active. AID 624288; calls by dose curve; cell line not stated here;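 note: intracellular cAMP measured with PDE inhibitor Ro 20-1724 present during compound exposure; potency is the fitted concentration of half-maximal effect; % is set by controls: 0 for no effect and ±100 for the full control effect; nearly all actives have a fitted effect of over 65% in size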
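HTRF cAMP read-out (cAMP-d2 plus anti-cAMP antibody-K in lysis buffer, 30 min RT). Before lysis, cells are exposed to compounds with […] for 30 min at 37C in DPBS containing Ca/Mg, BSA and Tween 20.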
Numbers without * were called inactive; i = inactive; ? = inconclusive; · = not tested or not shown; [ ] = another dose, or the depositor's remark. This is a sample that favours compounds with a hit; in the whole collection about 1.2% have one here.

SMILES	gsp agonist	RXFP1 antagonist	Akt phos inh	RXFP1 agonist	gsp antagonist
CCc1ccc(Nc2cc(C)nc3nc(Cc4ccc(Cl)cc4)nn23)cc1	·	·	·	-1%	·
COc1ccc(-n2c(=S)[nH]c3cc(C(=O)Nc4ccccc4OC)ccc3c2=O)cc1	·	·	·	3%	·
N#C/C(=C\c1ccccc1)C(=O)NCc1ccc(F)cc1	7%	-65*	i	1%	6%
Clc1ccccc1Sc1cnc2ccccc2n1	?	6	-91%*	29%	28%
CO/N=C(\C(=O)N[C@@H]1C(=O)N2C(C(=O)OCOC(=O)C(C)(C)C)=C(C)CS[C@H]12)c1csc(N)n1	·	-36	·	·	·
N#CC1(c2ccc(F)cc2)CCC(=O)CC1	·	-9	·	·	·
O=C(NCc1cccs1)N[C@@H](Cc1ccccc1)C(=O)O	-30%	-5	i	2%	1%
CCOc1cccc(C2C(C(=O)c3ccc(C)o3)=C(O)C(=O)N2CCCn2ccnc2)c1 (stereo unspecified)	43%[15.4 µM]	24	i	26%	21%
COc1cc(/C=C(/C#N)c2ccc(F)cc2)ccc1OCc1ccc(C(=O)O)o1	6%	4	i	-1%	40µM*
Cc1ccc(C)c(NC(=O)c2ccc3c(c2)N(Cc2ccc(F)cc2)C(=O)CS3=O)c1 (stereo unspecified)	-1%	·	i	0%	-4%
CCCC(=O)Nc1ncnc2c1ncn2[C@@H]1O[C@@H]2COP(=O)(O)O[C@H]2[C@H]1OC(=O)CCC	·	·	i	0.16µM*	39%
COc1ccc(-n2ncc3c(NC4CCCC4)ncnc32)cc1	·	-12	·	6%	·
CN(Cc1cn(C)nc1-c1ccc(Oc2ccccc2)cc1)Cc1cnc2ccccn12	?	8	i	-1%	40µM*
O=C(NCc1cccc(Cl)c1)c1ccc2c(Cl)c3c(nc2c1)CCCC3	·	·	·	2%	·
O=C(Nc1nnc(CC(c2ccccc2)c2ccccc2)s1)c1ccco1	-1%	-12	-112%*	10%	5%
CC(C)(C)C(=O)C(Oc1ccc(Cl)cc1)n1ccnc1 (stereo unspecified)	·	-24	·	·	·
Cc1cccc(NC(=O)COc2ccccc2C(=O)NC(C)c2ccccc2)c1 (stereo unspecified)	-20%	-18	i	-1%	28µM*
O=C(CCNS(=O)(=O)c1ccc(Br)cc1)NC1CCCCC1	-5%	-5	i	2%	-3%
O=C(N/N=C1\CCCCc2ccccc21)c1ccccn1	5%[15.4 µM]	-65*	i	1%	-1%
O=C(CCS(=O)(=O)c1nc(-c2cccs2)cc(C(F)(F)F)n1)Nc1ccc(Br)cc1	·	-108*	·	14%	·
Cc1ccccc1N1CC(C(=O)Nc2nnc(SCCN3CCOCC3)s2)CC1=O (stereo unspecified)	?	4	i	0%	32µM*
O=C1CC(c2cccc(Cl)c2)Cc2nc(N3CCN(c4ccccc4)CC3)ncc21 (stereo unspecified)	31%	2	-97%*	25%	4%
CN1c2ccccc2C(O)=C(C(=S)Nc2ccc(Cl)cc2)S1(=O)=O	3%	-4	i	-2%	28µM*
COc1nn(CC(=O)N2N=C(C)CC2(O)C(F)F)cc1[N+](=O)[O-] (stereo unspecified)	4%	-2	-90%*	1%	12%
COc1ccc(NC(=O)COC(=O)CN2C(=O)NC(C)(C)C2=O)cc1	-4%	3	i	0%	11%
SMILES	gsp agonist	RXFP1 antagonist	Akt phos inh	RXFP1 agonist	gsp antagonist
CC(C)(C)OC(=O)N1CCC(c2c(C(=O)Nc3ccc4c(c3)OCCO4)cnn2-c2ccccc2)CC1	·	-22	·	-6%	·
CCN(CC)CCCN1C(=O)C(O)=C(C(=O)c2cc3cccc(OC)c3o2)C1c1ccncc1 (stereo unspecified)	?	18	-90%*	?	13%
O=C(Nc1cccnc1Cl)c1ccc(Cl)cc1	-8%	-63*	i	1%	0%
COc1ccc2c(c1)c1c(c(=O)n(-c3ccccc3C)c(=O)n1CC(=O)N1CCCC1)n2C	·	·	·	-2%	·
Cc1cc(C)cc(Nc2cc(-c3ccccc3)nc(C)n2)c1	·	-37	·	3%	·
COC(=O)N/N=C/c1ccc(OCCSc2ccc(Cl)cc2)c(OC)c1	-20%	·	i	-2%	-25%
Cc1ccc(C)c(NC(=O)c2cc3c([nH]c4ccccc43)c(C)n2)c1	?	0	-101%*	18%	11%
CC(=O)N(C1CC(C)C(C#N)(C#N)C1(C#N)C#N)N(C)C (stereo unspecified)	4%[15.4 µM]	-19	i	2%	11%
COc1cc2cc(CCOC(=O)c3ccc(C#N)cc3)oc(=O)c2cc1OC	·	·	i	0%	-15%
CCc1ccc(-c2cc(C)no2)cc1S(=O)(=O)NCc1ccc(OC)cc1	·	-4	·	1%	·
CC(C)(C)NC(=O)c1cccc(NC(=O)Cc2cccs2)c1	9%[15.4 µM]	7	i	-1%	9%
O=c1oc2cc(O)ccc2c2ccccc12	8.9µM*	31	i	14µM*	13%
Cc1cn2c(=O)cc(COC(=O)c3ccc(NC(=O)COc4ccc(C)c(C)c4)cc3)nc2s1	·	3	·	1%	·
O/C(=C\c1nc2ccccc2nc1/C=C(\O)c1ccccc1)c1ccccc1	26%	-112*	i	4%	0%
COC(c1ccccc1)(c1ccccc1)[C@H](Oc1nc(C)cc(C)n1)C(=O)O	·	-16	·	·	·
Cc1ccc(C)c(N2CCN(C(=O)Cn3c(-c4cccs4)cc4ccccc43)CC2)c1	·	-21	·	6%	·
Cn1c(=O)c2ncn(CC(=O)NCCOc3ccccc3)c2n(C)c1=O	?	-15	i	12%	13%
COc1ccccc1-c1noc(-c2ccc(N(C)Cc3ccccc3)c([N+](=O)[O-])c2)n1	·	·	·	0%	·
O=C(c1cc(COc2cccc3cnccc23)on1)N1CCCC(CCCO)C1 (stereo unspecified)	11%	-14	i	0%	35µM*
CCN(CC)c1ccc(NC(=O)c2cnn(-c3ccccc3)c2-n2cccc2)c(C)c1	·	-4	·	2%	·
CN(C)CC(CCC(CN(C)C)C(=O)c1ccccc1)C(=O)c1ccccc1 (stereo unspecified)	-1%[15.4 µM]	-76*	i	1%	27%
CCN(CC)S(=O)(=O)c1cccc(NC(=O)Nc2cccc(C(F)(F)F)c2)c1	-33%	-16	i	-1%	32µM*
O=c1cc(-c2ccccc2)nc2nc(SCc3ccccc3)[nH]n12	-17%	-3	i	1%	25µM*
CCOC(=O)C1=C(CC)Nc2ccccc2N=C1NC(=O)c1cc(C)on1	-3%	5	i	0%	-1%
Cc1ccc(/C=C2\SC(=S)N(CCC(=O)NNC(=O)c3ccncc3)C2=O)cc1	-8%[15.4 µM]	-5	i	-4%	40µM*
CC(C)(C)c1ccc(C(=O)CCCN2CCC(OC(c3ccccc3)c3ccccc3)CC2)cc1	·	7	·	·	·
